Screen size: about 4,800 compounds; about 420 (8.8%) showed an effect of 50% or more. The entries come from a sample that favours strong results as a whole.
What follows are compounds tested on Plasmodium falciparum (assay: Confirmatory screen in NF54 nanoGlo assay, in single point, at 2uM, 72h). Details: timepoint 72 hour.
Type: functional, Erythrocyte

Row | Compound | % Inhibition [%]
1 | Cn1nc(N)c2cc(C(F)(F)F)ccc21 | -2
2 | CCOc1cc(CNc2cccc3ccccc23)cc(Br)c1OCC(=O)NC(C)(C)C | 89
3 | Cc1nccn1-c1ncc(NC(=O)Nc2ccc3c(c2)OCO3)cn1 | 21
4 | Cc1nsc2ncc(C(=O)N3CCC(C)CC3)c(N3CCC(C(=O)Nc4cc(F)ccc4F)CC3)c12 | 60
5 | CCC(C)NCC(O)Cn1c(-c2ccccc2)c(-c2ccccc2)c2cc(C)ccc21 (centres undefined) | 92
6 | CCOc1c(CNC(C)(C)C)cccc1OC | -9
7 | Cc1nc2c(-c3ccco3)nc(=O)n(CC(=O)Nc3cccc4ccccc34)c2s1 | -8
8 | O=S(=O)(c1ccccc1)N1CCC(Nc2ccc(Br)cc2)CC1 | 10
9 | CC1CN(C(=O)COc2ccc3oc4ccccc4c3c2)CC(C)O1 (centres undefined) | -3
10 | CC(C)c1ccc(-c2nc(CN3CCCCC3)cc(CN3CCCCC3)c2O)cc1 | 96
11 | CCCn1c(C)cnc1C1CN(S(=O)(=O)c2ccc(C)c(F)c2)C1 | -6
12 | Cc1ncccc1C(=O)NCCc1csc(-c2ccccc2)n1 | -11
13 | Oc1ccc(-c2nnc(-c3ccc(O)cc3)nn2)cc1 | 51
14 | CC1CCN(C(=O)Cc2csc(NC(=O)c3cccc(O)c3)n2)CC(C)C1 (centres undefined) | -10
15 | CCC1Cn2c(C(=O)NC(C)Cc3ccco3)cc3cccc(c32)O1 (centres undefined) | -8
16 | CC1CC(N)CCN1C(=O)c1cccc(-c2noc(C3CC3)n2)c1 (centres undefined) | 2
17 | NS(=O)(=O)c1ccc(-c2noc(C3(c4cccc(F)c4)CCC3)n2)cc1 | -9
18 | O=C(Nc1ccccc1-c1nnc[nH]1)c1ccc(F)c(Cl)c1 | -3
19 | Cc1ccc(C(=O)Nc2c(C(N)=O)sc3nc(C(F)F)cc(C4CC4)c23)cc1 | -16
20 | COCCCN(Cc1c(C)nn(-c2cccc(F)c2)c1N1CCN(C)CC1)S(=O)(=O)c1ccc2ccccc2c1 | 7
21 | COc1cc2c(cc1OC)[C@@H](NC(=O)c1cnc(C3(C)OCCO3)s1)CCCC2 | 50
22 | Cc1nn(Cc2ccccc2)c2nc(C3CC3)cc(C(=O)N3CCOCC3)c12 | 3

Row | Compound | % Inhibition [%]
23 | CC[N+](CC)(CC(=O)OC1CC2CCC1(C)C2(C)C)CC(=O)OC1CC2CCC1(C)C2(C)C (centres undefined) | 83
24 | O=C(O)c1nccc(C(F)(F)F)c1Cl | -19
25 | CC(C)(CC(=O)Nc1ccc2oc(C3CC3)nc2c1)C(=O)O | -2
26 | COc1ccccc1C1c2[nH]c3ccccc3c2C[C@H]2C(=O)N(CC(O)c3ccccc3)CC(=O)N12 (some centres undefined) | 33
27 | COc1c[nH]c(C(=O)NC2CCN(Cc3ccccc3)CC2)cc1=O | 5
28 | COc1ccc(-c2cn(-c3ccc(OC)cc3)c(N)c2C#N)cc1 | -7
29 | CS(=O)(=O)Nc1nc2c(s1)CN(C(=O)c1ccc3c(c1)CCC=C3)CC2 | 0
30 | C=CCN1CCN(c2nccn3nc(-c4ccc(Cl)cc4)cc23)CC1 | -3
31 | O=C(Nc1ccc(N2CCC(N3CCCCC3)CC2)cc1C(=O)O)c1ccccc1Cl | 4
32 | Oc1ccccc1CCN[C@H]1CCc2ccc(F)cc21 | 98
33 | Clc1cccc(N2CCN(Cc3nc(-c4ccco4)no3)CC2)c1 | -6
34 | Cc1nn(C)cc1-c1nnc(-c2ccccc2)o1 | -17
35 | Cc1cc(C)n2c(=O)c3ccccc3nc2c1C#N | -5
36 | Cc1cc(NC(=O)Cn2c(=O)n(CCc3ccccc3)c(=O)c3ccccc32)no1 | 4
37 | O=C(O)C1C2C=CC(O2)C1C(=O)NC1CCCc2ccccc21 (centres undefined) | -4
38 | COc1ccc(CCNc2nc(-c3ccc(OC)cc3F)c3c(N)n(-c4ccc(Cl)cc4)nc3n2)cc1 | 59
39 | O=C(Nc1ccc(C(F)(F)F)cc1)N1CCN(CC(O)C2CCCO2)CC1 (centres undefined) | 4
40 | O=S(=O)(Cc1ccno1)NCCc1ccccc1OC(F)F | 2
41 | COc1ccccc1C(=O)Nc1ccc(N2CCCN(C)CC2)cc1C(=O)O | -12
42 | Cc1noc(C(C)(C)NC(=O)Nc2c[nH]nc2-c2nccs2)n1 | -7
43 | c1ccc2c(c1)ccc1oc(-c3ccn[nH]3)cc12 | -5
44 | COc1ccc(CCc2nnc3n2CCOC3)cc1 | -4

Row | Compound | % Inhibition [%]
45 | Cc1cccc(CC(=O)N[C@@H](C)CCC(=O)O)c1 | 4
46 | O=C(C[C@H]1CCC(=O)N(Cc2ccccc2)CC1)NC1CCN(Cc2ccccc2)CC1 | -1
47 | Cc1ccc(S(=O)(=O)c2c(NS(=O)(=O)c3ccccc3)n(CCc3ccccc3)c3nc4ccccc4nc23)cc1 | 100
48 | Cc1cc(C)cc(Nc2nc(C)cc(=O)n2CC(=O)Nc2ccc(C)cc2Br)c1 | -8
49 | O=C(NCCc1cc(F)cc(F)c1)C1CC2CCC1C2 (centres undefined) | 0
50 | Cc1c(-c2nn3c(Cc4ccc(Cl)cc4)nnc3s2)cnn1-c1ccccc1 | -16
51 | COc1ccc(NC(=O)Cc2c(C)nn(-c3nc(C)cs3)c2O)c(OC)c1 | -7
52 | Cn1nc(C(=O)N2CCCCC[C@H]2C2CCCCC2)ccc1=O | -10
53 | CC(C)(CNC(=O)[C@](C)(N)c1ccccc1)C(=O)O | -11
54 | CC(NC(=O)N[C@@H]1C=C[C@H](CO)C1)c1ccncc1F (some centres undefined) | 2
55 | Cc1nn(C)c(C)c1-c1cc(C(=O)Nc2cc(F)ccc2F)c2c(C)nn(C)c2n1 | -5
56 | Cc1cc(C)n(-c2nc(Nc3ccc(Cl)cc3)nc(Nc3ccc(Cl)cc3)n2)n1 | 82
57 | CC(O)CC(C)(C)CNC1CCCc2occc21 (centres undefined) | -12
58 | Cc1cc(C)n(-c2nnc(-c3ccccc3)c(-c3ccccc3)n2)n1 | 2
59 | CCc1ccc(-c2cc3n(n2)C[C@@](C)(C(=O)NC2CCCCC2)N(c2cc(C)cc(C)c2)C3=O)cc1 | 74
60 | O=C(NC1CC1)c1cn(CC2(O)CCN(Cc3ccccc3)CC2)nn1 | 0
61 | CCOC(=O)c1sc(NC)nc1C(F)(F)F | -19
62 | Cc1cc(C)n(C(=O)CNC(=O)c2ccccn2)n1 | 2
63 | Cc1ccc(S(=O)(=O)N2CCCC(=O)c3ccccc32)cc1 | -3
64 | CC(C)(C)n1nc2nc(NCCN3CCCCC3)nc(-c3ccc(F)c(Cl)c3)c2c1N | 62

From ChEMBL document CHEMBL4888484, “Replenishing the malaria drug discovery pipeline: Screening and hit evaluation of the MMV Hit Generation Library 1 (HGL1) against asexual blood stage Plasmodium falciparum ,using a nano luciferase reporter read-out” (2022)
